This note sets out measurements from PubChem BioAssay (NCI).

This is part of a sample that, as a whole, favours compounds with a hit. Of some 83,000 tested, about 20% had one in any assay.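 The test compound was applied at a single concentration to cells in 96-well plates for 48 hours, and percent growth was recorded.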 Values without a mark were called inactive. Calls of active or inactive are those of the source. The calls were made as follows: active = growth percent below 10; inactive = the rest.

This test deals with UACC-62 melanoma. Kind of test: NCI-60 one-dose screen, 48 h (100 = growth as untreated, 0 = no growth, -100 = all killed). Particulars: 10 µM unless noted.
On to `Nc1c(C(=O)c2ccc(F)cc2)sc2nc3c(cc12)CCCC3`, for which the growth was 75%.
For `COc1cccc(/C=C2\SC(N3CCN(c4ccccn4)CC3)=NC2=O)c1`, the growth was 95.9%.
Next, `CCCC(C(=O)OCC)C(C)OC(=O)OCC` (centres undefined): 103%.
Regarding `O=C(/C=C/CN1CCOCC1)Nc1cc2c(Nc3cccc(Cl)c3F)ncnc2cc1OCCOC(F)F`, the growth was 72%.
On to `COc1ccc(-c2nc3sccn3c2-c2ccnc(NCCCNS(=O)(=O)c3ccc4ccccc4c3)n2)cc1`, for which the growth was 54.5%.
On to `CC(CCc1ccccc1)NC(=O)c1n[nH]c(=O)c2ccccc12` (centres undefined), for which the growth was 93.9%.
Turning to `Cc1cc(NC(=O)COC(=O)c2sc3cc(F)ccc3c2Cl)no1`, the growth was 90.2%.
With `COc1ccc(C(=O)c2cc(OC)c(OC)c(OC)c2)cc1/C=C/C(=O)c1ccc2c(c1)OCO2`, the growth was -63.5% (active).
For `COc1ccc(/C=C/c2cc(N3CCOCC3)c3cc(F)c(F)cc3n2)cc1OC`, the growth is 19.9%.
Under `CCn1cc(C(=O)O)c(=O)c2cc(F)c(N3CCN(S(=O)(=O)c4c(C)cc(C)cc4C)CC3)cc21` stands 75.9%; under `O=C(Nc1cc(C(F)(F)F)cc(C(F)(F)F)c1)Nc1ccc(OCc2nnc(-c3ccc(Cl)cc3)o2)c(F)c1`, 27.7%; under `O=C(c1ccncc1)N1N=C(c2ccc(Cl)cc2)CC1c1c[nH]c2ccccc12` (centres undefined), 90.5%.
On to `CC(Br)C(OC(=O)c1ccccc1Cl)c1cc2c(cc1Br)OCO2` (centres undefined), for which the growth was 72.5%.
As for `CCC(c1ccc(OC)cc1)C(CC)c1ccc(O)c(CN2CCCC2)c1` (centres undefined), the growth was -74.1% (active).
Next, `CC(C)(C)OC(=O)N[C@@H](Cc1ccccc1)C(=O)N(Cc1ccccc1)C1(C(=O)NCc2ccccc2)CCN(Cc2ccccc2)CC1`: 26%; `Cn1c(-c2nonc2NC(=O)c2ccc(F)cc2)nc2ccccc21`: 108%.
Next, `c1ccn2nnnc2c1`: 105%.
With `c1cncc(CNc2ccccc2-c2nnc(Nc3ccc4c(c3)OCCO4)o2)c1`, the growth is 39.8%.
Next, `COc1cc2nc(SCc3cc(OC)c(OC)c(OC)c3)n(Cc3ccccc3)c(=O)c2cc1OC`: 23.4%; `COc1ccc(C(=O)N2CCN(C(=O)c3cc(OC)c(OC)c(OC)c3)CC2)cc1OCCCCOc1cc2c(cc1OC)C(=O)N1CCC[C@H]1C=N2`: 97.2%; `O=S(=O)(NCCNc1cc(-c2cn(-c3ccccc3)nc2-c2ccccc2)ccn1)c1cccc2ccccc12`: 56.5%.
Next, `O=S(=O)(NCCNc1nccc(-c2c(-c3ccccc3)nc3sccn23)n1)c1ccc(O)cc1`: 52.4%; `Cc1ccc2c(c1)C(C)Cc1c(N(C)C)ncnc1N2C` (centres undefined): 33%; `CCN(CC)c1cc(/C=C/c2ccc(OC)c(OC)c2)nc2cc(F)c(F)cc12`: 10.4%.
Consider `COc1ccc(-c2nc3sccn3c2-c2ccnc(NCCCNS(=O)(=O)c3ccc(C)cc3)n2)cc1`, for which the growth is 10.9%.
Under `C=C1C(=O)O[C@H]2[C@H]1CC/C(Cn1cc(-c3ccc(N)cc3)nn1)=C\CC[C@@]1(C)O[C@@H]21` stands -37.4% (active); under `CC(C)N(Cc1ccc(CN(C(=O)CCl)C(C)C)cc1)C(=O)CCl`, 2.74% (active).
Take `COc1ccc(NC(=S)/N=c2\oc3c(OC)cccc3cc2-c2cc3ccccc3[nH]2)cc1`: the growth is 76.4%.
Under `Cc1cnc(NC(=O)C(Cc2ccccc2)NC(=O)c2ccccc2)s1` (centres undefined) stands 62.2%.
For `CC(C)C[C@H](NC(=O)Cn1ccc(NCc2ccccc2)cc1=O)B(O)O`, the growth was 4% (active).
As to `CN1CCN(CCCOc2ccc3nc(Nc4ccc(C(F)(F)F)c(Cl)c4)ccc3c2)CC1`, the growth was -36.3% (active).
Next, `O=C(CCCn1c2c(sc3ccccc32)c(=O)n2nnc(-c3ccccc3)c12)NCCc1cnc[nH]1`: -68.6% (active).
Next, `CC1Cc2c(N(C)C)ncnc2N(C)c2ccc(Cl)cc21` (centres undefined): 33.2%.
For `O=C(Nc1ccc(F)cc1)c1cc([N+](=O)[O-])ccc1O`, the growth is 36.8%.
In the case of `CC(=O)Nc1ccc2c(c1)/C(=C\C=C/c1ccc([N+](C)(C)C)cc1)c1ccccc1-2`, the growth is 100%.
On to `COc1ccc(-c2nc3sccn3c2-c2ccnc(NCCNS(=O)(=O)c3ccc(C(F)(F)F)cc3)n2)cc1`, for which the growth is 0.0074% (active).
Next, `O=C1C2=C(C(=O)c3c(O)ccc(O)c31)N(c1cccnc1)Cc1ccccc1O2`: -76.5% (active); `CC(=O)Nc1ccc(S(=O)(=O)NC(CCC(=O)Nc2ccc(Cl)cc2)C(=O)O)cc1` (centres undefined): 67.5%.
Next, `COc1ccc(-c2cn[nH]c2-c2cc(OC)c3c(c2)OCCO3)cc1`: 37.6%.
